High-throughput results: PubChem BioAssay, National Center for Advancing Translational Sciences (NCATS)
Only some compounds are listed: those with a hit (about 3.2% of all), similar ones and a draw of the others.
Coupling enz: counter-screen for Giardia aldolase inhibitors: coupling enzyme system. hit rate 0.67% among 290,000. activity change, negative = inhibition, % at 58.2 µM, hits read low. coupling enzyme system counterscreen, AmpLite Red fluorescence; in the data active = activity change below about -30%
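Counterscreen of the coupled detection system alone, without aldolase: glyceraldehyde-3-phosphate coupling enzymes plus AmpLite Red readout. Compounds at 57.5 uM final, 10 min RT preincubation, 20 min RT reaction, fluorescence 525/598 nm.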
USP2a block: USP2a (human) protease inhibition; USP2 core, Ub-CHOP2 coupled fluorogenic reporter, 485/531; Potency, µM (highest dose often 38.3 µM), actives largely listed as inhibitors; hit rate 0.01% among 330,000; AID 463254
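USP2 core (10nM final) preincubated 30min RT with compound in 20mM Tris-HCl pH 8.0, 2mM CaCl2, 2mM beta-mercaptoethanol, 0.05% CHAPS; 25nM Ub-CHOP2 plus 25nM reporter substrate added, fluorescence (Ex485/Em531) read after 60min.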
PLK1 PBD block: blocks phosphopeptide binding to human PLK1 polo-box domain | hit rate 2.8% among 360,000 | Potency, µM, most hits filed as inhibitors | P53350 | Plk1 PBD binding of FITC phosphopeptide, fluorescence polarization | AID 720504; also: series mostly up to about 57 µM; nearly all actives have a fitted effect of over 65% in size
GALK inhibitor: inhibitors of human galactokinase. AID 1868. P51570. hit rate 0.007% among 270,000. Purified GALK, Kinase-Glo residual ATP luminescence. Potency, µM (highest dose often 57.5 µM), most hits filed as inhibitors
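The enzyme phosphorylates galactose (100 uM) using ATP (35 uM); inhibition is detected as higher residual ATP, quantified by bioluminescence after 1 h reaction at room temperature, pH 8.0.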
VDR inh: vitamin D3 receptor (human) inhibition; hit rate 0.93% among 400,000; Potency, µM, actives largely listed as inhibitors; VDR-SRC2-3 peptide fluorescence polarization, 2 h; P11473
Target sequence (P11473 whole entry, looked up): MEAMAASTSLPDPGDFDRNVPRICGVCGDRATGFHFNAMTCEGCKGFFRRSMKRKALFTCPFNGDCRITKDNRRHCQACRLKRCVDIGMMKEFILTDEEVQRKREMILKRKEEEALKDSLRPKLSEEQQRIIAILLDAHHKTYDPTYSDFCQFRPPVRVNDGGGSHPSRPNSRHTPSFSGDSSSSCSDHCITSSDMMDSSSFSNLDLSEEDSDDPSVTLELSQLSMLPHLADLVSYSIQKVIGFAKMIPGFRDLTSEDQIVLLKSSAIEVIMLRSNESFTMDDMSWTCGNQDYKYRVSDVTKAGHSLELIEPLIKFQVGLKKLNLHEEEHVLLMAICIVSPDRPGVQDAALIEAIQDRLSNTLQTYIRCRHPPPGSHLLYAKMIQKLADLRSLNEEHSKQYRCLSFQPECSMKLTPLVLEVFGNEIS
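Compounds are added to VDR with labelled SRC2-3 coactivator peptide and held 2 h at room temperature. Inhibition of the VDR–peptide interaction is then read as a change in fluorescence polarization.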
USP1-UAF1 inh: blocks the human USP1/UAF1 deubiquitinase complex | Potency, µM (doses to about 57.1 µM), most hits filed as inhibitors | O94782 | hit rate 0.23% among 390,000 | recombinant USP1/UAF1, Ub-Rhodamine cleavage fluorescence; also: nearly all actives have a fitted effect of over 60% in size
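High-throughput fluorogenic screen: 1nM USP1/UAF1 complex, Ub-Rho substrate 150nM final, 50mM HEPES pH 7.8 with 0.5mM EDTA, 0.1 mg/ml BSA, 1mM TCEP and 0.01% Tween-20.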
VDR confirm: inhibits human vitamin D receptor, primary hit validation | VDR-coactivator inhibition assay, qHTS confirmation | shares compounds with VDR inh | hit rate 89% among 840 | Potency, µM, most hits filed as inhibitors
VDR FP: confirmation of human VDR-coactivator binding inhibitors, fluorescein label | shares compounds with VDR inh | VDR-coactivator binding, fluorescein fluorescence polarization | Potency, µM (doses to about 57.1 µM), actives largely listed as inhibitors | hit rate 48% among 840 | AID 602200
VDR bla reporter: inhibits human VDR in beta-lactamase reporter cells. Potency, µM (highest dose often 46.1 µM), usual class: inhibitors. shares compounds with VDR inh. hit rate 23% among 840. VDR beta-lactamase reporter cells, FRET ratio; cells co-treated with VDR agonist LG190178
VDR viability: cell toxicity, VDR inhibitor hit counter-screen. shares compounds with VDR inh. cytotoxicity counter-screen, cell viability, qHTS. Potency, µM (doses to about 48.3 µM), hits mostly cytotoxic. hit rate 18% among 840; also: nearly all actives have a fitted effect of over 75% in size
TbPYK confirm: Trypanosoma brucei pyruvate kinase inhibition, cherry-pick confirmation | hit rate 67% among 890 | shares compounds with PLK1 PBD block | recombinant TbPYK, Kinase-Glo ATP luminescence | Potency, µM (titrated, usually from 76.9 µM), hits mostly inhibitors; also: nearly all actives have a fitted effect of over 70% in size
TbPYK orthogonal: orthogonal confirmation of Trypanosoma brucei pyruvate kinase inhibitors; shares compounds with PLK1 PBD block; recombinant TbPYK, ADP-Glo luminescence, 60 min; Potency, µM (doses to about 76.9 µM), usual class: inhibitors; hit rate 62% among 890; also: nearly all actives have a fitted effect of over 75% in size
Each line names hits and unclear results; the compound was inactive in the other large screens (follow-up assays come after a bar, where shown). Unless noted, calls follow the shape of the dose curve; as a rule, active = well fitted curve in the direction sought with a large enough effect; inconclusive = small, poorly fitted or top-dose-only effect, or another doubt; inactive = no such curve, though single readings can be large; an effect the other way counts as inactive or inconclusive.

NC(=S)N/N=C/c1coc2ccccc2c1=O	none
O=c1[nH]c(=O)n(CCC2=CCCCC2)c(O)c1/C=N/Nc1ccccc1	VDR inh inconclusive
N#Cc1c(/N=C/c2ccc(O)cc2O)sc2c1C1CCN2CC1	USP1-UAF1 inh inconclusive
CCN(CC)C(=O)c1ccc2c(c1)C1C=CCC1C(C(=O)O)N2 (centres undefined)	PLK1 PBD block 7.5µM, VDR inh inconclusive, USP1-UAF1 inh 25µM (no result: GALK inhibitor) | TbPYK confirm 4µM | TbPYK orthogonal inconclusive
CN1C2CCC1CC(OC(=O)C1CCC(C(=O)OC3CC4CCC(C3)N4C)(c3ccccc3)c3ccccc31)C2 (centres undefined)	none (no result: USP2a block, PLK1 PBD block, GALK inhibitor, USP1-UAF1 inh)
Oc1ccccc1C1NCc2ccccc2-n2cccc21 (centres undefined)	none
CN(Cc1ccccc1)Cc1ccccc1OC(=O)N(C)C	none
COc1ccc(CN2C(=O)NC(=O)/C(=C/c3cc(OC)c(OC)c(OC)c3)C2=O)cc1	PLK1 PBD block 12µM, VDR inh inconclusive | TbPYK confirm inconclusive | TbPYK orthogonal inactive
Cn1cccc1/C=C1/C(=O)NC(=S)N(Cc2ccc(F)cc2)C1=O	PLK1 PBD block 0.67µM, VDR inh inconclusive | TbPYK confirm 3.5µM | TbPYK orthogonal inconclusive
COC(=O)C1=C(N)Oc2c(c(=O)oc3ccccc23)[C@]12C(=O)N(C)c1ccccc12	none
CN1C(=O)NC(=O)/C(=C/c2ccc([N+](=O)[O-])o2)C1=O	PLK1 PBD block 4.7µM, VDR inh 71µM | TbPYK confirm 8.9µM | TbPYK orthogonal inconclusive
O=C1NC(=O)C(=Cc2ccc(OCC(=O)N3CCOCC3)cc2)C(=O)N1	PLK1 PBD block 27µM | TbPYK confirm 18µM | TbPYK orthogonal inconclusive
Cc1cc(C=C2C(=O)N(C)C(=S)N(C)C2=O)c(C)n1-c1cccnc1	PLK1 PBD block 2.1µM, VDR inh inconclusive | TbPYK confirm inconclusive | TbPYK orthogonal inconclusive
C=CCC1C(=O)NC(=S)NC1=O	PLK1 PBD block 30µM, VDR inh 89µM | TbPYK confirm 0.56µM | TbPYK orthogonal 1.8µM
O=C1NC(=O)C(=Cc2ccc(-c3ccccc3[N+](=O)[O-])o2)C(=O)N1	PLK1 PBD block 1.3µM, VDR inh 40µM | TbPYK confirm inconclusive | TbPYK orthogonal inconclusive
COc1ccc(OP(=O)(Nc2ccccc2)Nc2ccccc2)cc1	none
Cc1cc(/C=C2/C(=O)NC(=O)N(Cc3ccco3)C2=O)c(C)n1-c1ccccc1O	none
O=C1NC(=O)C(=Cc2ccc(-c3cc(Cl)ccc3[N+](=O)[O-])o2)C(=O)N1	PLK1 PBD block 1.5µM, VDR inh 79µM | VDR confirm 3.4 | VDR FP inactive | VDR bla reporter inconclusive | VDR viability inconclusive | TbPYK confirm 7.1µM | TbPYK orthogonal 1.1µM
Cc1cccc(N2C(=O)NC(=O)/C(=C/c3cc4c(cc3[N+](=O)[O-])OCO4)C2=O)c1	PLK1 PBD block 5.3µM, VDR inh inconclusive | TbPYK confirm 20µM | TbPYK orthogonal inconclusive
O=C1NC(=O)C(=Cc2ccccc2[N+](=O)[O-])C(=O)N1	PLK1 PBD block 12µM, VDR inh inconclusive (no result: Coupling enz, USP2a block, GALK inhibitor) | TbPYK confirm 8.9µM | TbPYK orthogonal 28µM
O=C(O)CCn1cc(C=C2C(=O)NC(=S)NC2=O)c(-c2cccc(Cl)c2)n1	PLK1 PBD block 4.7µM, VDR inh 25µM | VDR confirm 11 | VDR FP inconclusive | VDR bla reporter inactive | VDR viability inactive | TbPYK confirm 7.1µM | TbPYK orthogonal inconclusive
C=CCn1c(O)c(C(CC)=Nc2ccc3c(c2)CCC3)c(=O)[nH]c1=O	none
CCC(Sc1ccccc1)C(=O)OC1CC2CCC(C1)N2C (centres undefined)	none (no result: Coupling enz, USP2a block, PLK1 PBD block, GALK inhibitor, USP1-UAF1 inh)
COc1ccc(CN2C(=O)NC(=O)/C(=C/c3ccc(OC)c(OC)c3OC)C2=O)cc1	PLK1 PBD block 8.4µM, VDR inh inconclusive | TbPYK confirm 28µM | TbPYK orthogonal inconclusive
CCCCn1c(O)c(C(CC)=NCc2ccc(F)cc2)c(=O)[nH]c1=O	none
Cc1ccc(-n2c(CNCc3ccc(F)cc3)nc3ccccc3c2=O)cc1	none
COC(=O)C1=C(C(=O)OC)C2OC1c1cc3ccccc3cc12	PLK1 PBD block 3µM, VDR inh 8.9µM (no result: Coupling enz, USP2a block, GALK inhibitor) | TbPYK confirm 10µM | TbPYK orthogonal 13µM
NS(=O)(=O)c1ccc(-c2ccc(C=C3C(=O)NC(=O)NC3=O)o2)cc1	PLK1 PBD block 2.7µM, VDR inh 45µM (no result: GALK inhibitor) | VDR confirm inconclusive | VDR FP inconclusive | VDR bla reporter inactive | VDR viability inactive | TbPYK confirm 1.8µM | TbPYK orthogonal 6.3µM
CCOC(=O)c1c(/N=C/C2C(=O)NC(=S)NC2=O)sc(C)c1C	none (no result: PLK1 PBD block, VDR inh, USP1-UAF1 inh)
CNS(=O)(=O)c1ccc(-c2ccc(C=C3C(=O)NC(=O)NC3=O)o2)cc1	PLK1 PBD block 2.1µM, VDR inh 45µM, USP1-UAF1 inh inconclusive (no result: GALK inhibitor) | TbPYK confirm 2.8µM | TbPYK orthogonal 10µM
CN1C(=O)C(=Cc2ccccc2Oc2ccc(Cl)c(F)c2)C(=O)N(C)C1=O	PLK1 PBD block 4.2µM, VDR inh 28µM, USP1-UAF1 inh inconclusive | TbPYK confirm inconclusive | TbPYK orthogonal inactive
CN(C)c1ccc(C=C2C(=O)NC(=O)NC2=O)cc1[N+](=O)[O-]	PLK1 PBD block 7.5µM | TbPYK confirm 16µM | TbPYK orthogonal 32µM
O=C1NC(=O)C(=Cc2cc3c(cc2[N+](=O)[O-])OCO3)C(=O)N1	PLK1 PBD block 13µM, VDR inh 40µM | TbPYK confirm 8.9µM | TbPYK orthogonal inconclusive
COc1ccc(N2C(=O)/C(=C/c3ccc(C)o3)C(=O)NC2=S)c(OC)c1	PLK1 PBD block 11µM, USP1-UAF1 inh inconclusive | TbPYK confirm 1.4µM | TbPYK orthogonal 13µM
